Values joined by “and” are separate entries in the source; they are usually repeats but may differ in a detail not shown here. Equal entries are not always repeated. Results filed as inconclusive are left out. Active and inactive are the calls of the source. Unless noted, calls come from the whole dose curve; as a rule, active = well fitted curve in the direction sought with a large enough effect; inconclusive = small, poorly fitted or top-dose-only effect, or another doubt; inactive = no such curve, though single readings can be large; an effect the other way counts as inactive or inconclusive.
What was measured:
[1] = Cellular Toxicity (caspase-3) HepG2 (AID 654); conditions: HepG2 caspase-3 activation, luminescence, 0% = DMSO only, 100% = tamoxifen; series mostly up to 92.2 µM;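 note: cells exposed to compound for 16 hours before reading; 0% = DMSO alone and 100% = caspase signal from 100 µM tamoxifen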
Outline: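 HepG2 cells (1500/well) in complete medium were treated with compounds for 16 hr at 37 °C. Caspase-3/7 activity was then read as luminescence from peptide-aminoluciferin cleavage. AC50 came from Hill fits, normalized to DMSO and 100 uM tamoxifen.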

[2] = Cellular Toxicity (caspase-3) Jurkat (AID 655); conditions: Jurkat caspase-3 activation, luminescence, DMSO = 0%, tamoxifen = 100%; series mostly up to 92.2 µM;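 note: cells exposed to compound for 16 h at 37 °C before reading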
Outline: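 Jurkat cells (5000/well) in complete medium exposed 16 h at 37 C; caspase-3/7 activity read by Caspase-Glo luminescence after 20 min at room temperature. Normalized to DMSO and 100 uM tamoxifen; AC50 from Hill fits.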

[3] = Cellular Toxicity (caspase-3) HUV-EC-C (AID 656); conditions: HUV-EC-C cells, caspase-3 activation (apoptosis), vehicle = 0, 100 µM tamoxifen = 100%; series mostly up to 92.2 µM
Outline: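 HUV-EC-C cells (1000/well) in complete medium, compound-treated 16 h at 37 °C; caspase-3/7 activity read by Caspase-Glo 3/7 luminescence. Normalized to DMSO (basal) and 100 uM tamoxifen (100%); AC50 from Hill-equation concentration-response fits.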

[4] = Cellular Toxicity (caspase-3) BJ (AID 658); conditions: BJ fibroblasts, luminescence, normalized: DMSO 0%, staurosporine 100%; series mostly up to 91.7 µM
Outline: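 Luminescent aminoluciferin-substrate cleavage reports caspase 3/7 activity in normal human BJ fibroblasts after 16 hr compound exposure at 37 °C. Normalized to DMSO (basal) and 10 uM staurosporine (100%); AC50 from Hill fit of concentration-response.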

[5] = Cellular Toxicity (caspase-3) MRC-5 (AID 659); conditions: MRC-5 cells, luminescence, normalized: DMSO 0%, 10 µM staurosporine 100%; series mostly up to 91.7 µM
Outline: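 Luminescence from caspase-cleaved aminoluciferin substrate (Caspase-Glo 3/7, 1 hr RT) reports caspase 3/7 activity in MRC-5 lung fibroblasts after 16 hr compound exposure. Normalized to DMSO basal and 10 uM staurosporine as 100%; AC50 from Hill fits.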

[6] = Cellular Toxicity (caspase-3) Mesangial (AID 660); conditions: mesangial cells, normalized: DMSO 0%, 100 µM tamoxifen 100%; series mostly up to 91.7 µM;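 note: cells exposed to compound for 16 h before the caspase read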
Outline: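 Human renal glomerular mesangial cells (1000/well) were treated with compounds for 16 h at 37 °C in complete medium, then caspase 3/7 activity was read by Caspase-Glo luminescence. Data were normalized to DMSO and 100 uM tamoxifen; AC50 from Hill fits.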

[7] = Cellular Toxicity (caspase-3) SK-N-SH (AID 661); conditions: SK-N-SH caspase-3 activation, qHTS, DMSO as zero, staurosporine as full; series mostly up to 91.7 µM
Outline: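 SK-N-SH human neuroblastoma cells (1500/well) were treated with compounds for 16 hr at 37 °C in complete medium; caspase 3/7 activity was read by Caspase-Glo luminescence. AC50 came from Hill fits of data normalized to DMSO and 10 uM staurosporine.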

[8] = Cellular Toxicity (caspase-3) N2a (AID 665); conditions: N2a cells, luminescence, normalized: DMSO 0%, 10 µM staurosporine 100%; series mostly up to 92.2 µM;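 note: compound exposure lasted 16 h at 37 °C before readout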
Outline: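 Mouse N2a neuroblastoma cells (1500/well) were treated with compounds for 16 h at 37 °C, then caspase-3/7 activity was read by Caspase-Glo luminescence after 1 h at room temperature. Data were normalized to DMSO and 10 uM staurosporine; AC50 from Hill fits.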

[9] = Cellular Toxicity (caspase-3) NIH 3T3 (AID 666); conditions: NIH 3T3 caspase-3 activation, apoptosis/toxicity, 0% DMSO, 100% is 100 µM tamoxifen; series mostly up to 92.2 µM;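 note: caspase signal read after 16 h compound exposure; 0% = DMSO basal and 100% = 100 µM tamoxifen stimulation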
Outline: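 Mouse NIH 3T3 fibroblasts (1000 cells/well) were treated with compound for 16 hr at 37°C in complete medium; caspase-3/7 activity was read by Caspase-Glo luminescence. Normalized to DMSO and 100 uM tamoxifen; AC50 from Hill fits.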

[10] = Cellular Toxicity (caspase-3) Renal Proximal Tubule (AID 667); conditions: renal proximal tubule cells; series mostly up to 91.7 µM;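 note: cells exposed to compound for 16 hours at 37 °C before detection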
Outline: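 Freshly isolated primary rat kidney proximal tubule cells, 1000/well, treated 16 hr at 37 °C, then Caspase-Glo 3/7 luminescence after 1 hr. Normalized to DMSO and 10 uM staurosporine; AC50 from Hill fit.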

[11] = qHTS assay for small molecule activators of the nuclear factor-kappa B (NF-kB) signaling pathway (AID 651749; active = well fitted activation curve with a large enough effect in the signal ratio; the % refers to the signal ratio; note: % of control where 0% means no effect); conditions: NF-kB-bla ME-180 cells, beta-lactamase FRET ratio, 16 h; activation: hits give high values
Outline: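 ME-180 cells stably carrying a beta-lactamase reporter under an NF-kB response element were exposed to compound or DMSO vehicle for 16 hr at 37C, 5% CO2. Pathway activation was read by FRET, since reporter expression disrupts FRET.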

[12] = qHTS assay for small molecule disruptors of the mitochondrial membrane potential - 5 hr assay (AID 651755; calls by dose curve; note: % is set by controls: 0 for no effect and ±100 for the full control effect; nearly all actives have a fitted effect of over 40% in size); conditions: JC-1-type ratio dye; series mostly up to 92.2 µM
Outline: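 HepG2 cells, attached overnight at 37C, were exposed to compound or DMSO for 5 hr at 37C, 5% CO2. Mito-MPS dye was then added for 30 min, and fluorescence read at 490/535 nm (monomers) and 540/590 nm (aggregates).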

[13] = target: Tumor necrosis factor (Homo sapiens) (UniProt P01375); test: qHTS assay to identify small molecules that stimulate Tumor Necrosis Factor-alpha (TNF-alpha) secretion (AID 651757; active = well fitted curve in the direction sought with a large enough effect in the signal ratio; the % refers to the signal ratio; note: 0% is about no effect); conditions: Human cells, HTRF 665/615 ratio; series mostly up to 92.2 µM
Outline: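 THP-1 cells were exposed to compounds for 17 hrs at 37 C, after which secreted TNF-alpha was measured by homogeneous HTRF (TR-FRET) using cryptate- and XL665-labeled anti-TNF-alpha antibodies, read after 3 hr at room temperature.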

[14] = qHTS assay for environmental chemicals that activate the Aryl hydrocarbon Receptor (AhR) signaling pathway (AID 651777); conditions: 1A2-DRE human hepatoma cells, luciferase, 24 h; activation: hits give high values; note: % of control where 0% means no effect; nearly all actives have a fitted effect of over 15% in size
Outline: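 Following a 24 hr incubation with test chemicals at 37 C and 5% CO2, 1A2-DRE human hepatoma cells received One-Glo reagent; after 30 min at room temperature, luciferase output reflected CYP1A2 induction via AhR.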

[15] = target: Peroxisome proliferator-activated receptor alpha (Homo sapiens) (UniProt Q07869); test: qHTS assay for small molecule agonists of the peroxisome proliferator-activated receptor alpha (PPARalpha) signaling pathway (AID 651778); conditions: PathHunter PPARalpha complementation, chemiluminescence, 6 h; hits give high values; note: % of control where 0% means no effect
Outline: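 Cells plated at 2,000/well and held overnight at 37 C, 5% CO2, then compound added by pin tool for 6 hr; after PathHunter detection reagent and 60 min at room temperature, chemiluminescence from enzyme complementation was read.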

[16] = target: Nuclear receptor ROR-gamma (Homo sapiens) (UniProt P51449); test: qHTS assay for small molecule antagonists of the retinoid-related orphan receptor gamma (ROR-gamma) signaling pathway (AID 651802); conditions: ROR-gamma antagonist cell reporter assay; series mostly up to 92.2 µM; note: % is set by controls: 0 for no effect and ±100 for the full control effect; nearly all actives have a fitted effect of over 60% in size
Outline: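 CHO cells carrying TET-inducible ROR-gamma and an ROR response element–luciferase reporter were exposed to compound, then induced with doxycycline. After 16hr at 37C, luminescence was read; lower signal indicates antagonism.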

[17] = qHTS assay for small molecule agonists of the antioxidant response element (ARE) signaling pathway measured by Nrf2-dependant transcriptional activity (AID 720636; active = well fitted curve in the direction sought with a large enough effect in the repeat runs; an effect the other way counts as inactive or inconclusive;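 note: HepG2 cells with an ARE-driven luciferase reporter; % of control where 0% means no effect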); conditions: ARE-luc HepG2, Nrf2 luciferase reporter, 16 h; series mostly up to 92.4 µM
Outline: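 ONE-Glo luminescence, read 30 min after reagent addition at room temperature, reflected ARE reporter activity in HepG2 cells that had been incubated with compound for 16 hr at 37 C in 1% dialyzed FBS.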

[18] = qHTS assay for small molecule antagonists of the retinoid-related orphan receptor gamma (ROR-gamma) signaling pathway - cell viability counter screen (AID 720652; active = well fitted curve in the direction sought with a large enough effect in the repeat runs; an effect the other way counts as inactive or inconclusive;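 note: compound exposure lasted 16 hr before ATP read; % is set by controls: 0 for no effect and ±100 for the full control effect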); conditions: RORgamma reporter cell line viability counter screen; series mostly up to 92.2 µM
Outline: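 Counter screen in CHO cells carrying TET-inducible ROR-gamma and an ROR response element-luciferase reporter; cells plated 5 hr, compound pinned, doxycycline added, then 16 hr at 37 C. Viability read as intracellular ATP by CellTiter-Glo luminescence.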

[19] = qHTS assay for small molecule agonists of the antioxidant response element (ARE) signaling pathway measured by Nrf2-dependant transcriptional activity - cell viability counter screen (AID 720653; active = well fitted curve in the direction sought with a large enough effect in the repeat runs; an effect the other way counts as inactive or inconclusive; note: % is set by controls: 0 for no effect and ±100 for the full control effect); conditions: ARE-bla HepG2 viability, CellTiter-Glo ATP luminescence, 16 h; max response: hits give low values
Outline: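 ARE-bla HepG2 cells (2,000/well) rested 5 hrs at 37C/5% CO2, then exposed to compounds in DMSO for 16 hrs. Viability was read in the same wells as intracellular ATP by luminescence, 30 min at room temperature after reagent addition.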

[20] = target: Nuclear receptor subfamily 1 group I member 2 (Rattus norvegicus) (UniProt Q9R1A7); test: qHTS assay for small molecule activators of the rat pregnane X receptor (rPXR) signaling pathway (AID 651751; call rule not given here; note: 0% is about no effect); conditions: rPXR reporter cells, luciferase (One-Glo), 24 h
Nuclear receptor subfamily 1 group I member 2 (Rattus norvegicus), sequence (Q9R1A7 whole entry, looked up): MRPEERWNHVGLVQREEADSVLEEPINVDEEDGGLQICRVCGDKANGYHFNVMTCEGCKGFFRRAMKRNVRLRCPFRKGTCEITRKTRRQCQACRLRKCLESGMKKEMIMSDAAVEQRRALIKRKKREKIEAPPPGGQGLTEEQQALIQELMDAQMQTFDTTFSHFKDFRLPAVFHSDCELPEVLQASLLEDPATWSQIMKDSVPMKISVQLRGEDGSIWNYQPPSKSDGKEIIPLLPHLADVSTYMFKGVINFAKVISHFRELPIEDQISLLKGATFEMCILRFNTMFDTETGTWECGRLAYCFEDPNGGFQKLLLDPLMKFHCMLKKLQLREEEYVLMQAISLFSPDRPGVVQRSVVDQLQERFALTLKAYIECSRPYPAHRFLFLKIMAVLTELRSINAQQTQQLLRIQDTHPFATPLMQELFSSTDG

Peroxisome proliferator-activated receptor alpha (Homo sapiens), sequence (Q07869 whole entry, looked up): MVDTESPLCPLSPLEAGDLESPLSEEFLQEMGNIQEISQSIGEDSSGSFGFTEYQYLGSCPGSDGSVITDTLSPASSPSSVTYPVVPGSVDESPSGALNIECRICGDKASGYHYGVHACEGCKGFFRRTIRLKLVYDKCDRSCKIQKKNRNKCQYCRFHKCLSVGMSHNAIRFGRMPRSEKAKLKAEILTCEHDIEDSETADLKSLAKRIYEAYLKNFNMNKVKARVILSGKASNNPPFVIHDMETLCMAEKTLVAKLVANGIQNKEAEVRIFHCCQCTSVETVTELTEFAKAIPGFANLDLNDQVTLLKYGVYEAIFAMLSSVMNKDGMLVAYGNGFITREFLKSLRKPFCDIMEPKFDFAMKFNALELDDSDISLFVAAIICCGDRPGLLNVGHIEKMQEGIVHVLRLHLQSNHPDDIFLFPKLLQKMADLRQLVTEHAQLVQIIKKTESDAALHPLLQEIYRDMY
Tumor necrosis factor (Homo sapiens), sequence (P01375 whole entry, looked up): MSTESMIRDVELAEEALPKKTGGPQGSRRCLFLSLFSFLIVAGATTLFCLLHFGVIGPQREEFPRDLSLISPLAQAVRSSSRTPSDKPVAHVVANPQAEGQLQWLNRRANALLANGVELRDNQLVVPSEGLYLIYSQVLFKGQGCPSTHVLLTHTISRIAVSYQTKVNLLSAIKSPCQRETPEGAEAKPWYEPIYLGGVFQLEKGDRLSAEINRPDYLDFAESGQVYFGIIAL
Nuclear receptor ROR-gamma (Homo sapiens), sequence (P51449 whole entry, looked up): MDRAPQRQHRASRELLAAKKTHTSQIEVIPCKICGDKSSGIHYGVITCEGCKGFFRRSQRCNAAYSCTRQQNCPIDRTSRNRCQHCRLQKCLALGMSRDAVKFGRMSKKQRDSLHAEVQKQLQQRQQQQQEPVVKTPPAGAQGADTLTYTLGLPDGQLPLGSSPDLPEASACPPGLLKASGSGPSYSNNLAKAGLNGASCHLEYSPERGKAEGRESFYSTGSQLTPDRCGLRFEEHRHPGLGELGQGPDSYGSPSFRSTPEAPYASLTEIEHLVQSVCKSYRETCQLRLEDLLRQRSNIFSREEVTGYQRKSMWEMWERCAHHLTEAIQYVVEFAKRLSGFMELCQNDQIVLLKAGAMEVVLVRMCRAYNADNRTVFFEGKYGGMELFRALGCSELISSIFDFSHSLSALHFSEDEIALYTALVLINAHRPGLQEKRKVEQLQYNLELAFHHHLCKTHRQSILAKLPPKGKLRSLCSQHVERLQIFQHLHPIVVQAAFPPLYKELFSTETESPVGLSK

Cc1ccccc1O
inactive: outcome [1] | outcome [2] | outcome [3] | outcome [4] | outcome [5] | outcome [6] | outcome [7] | outcome [8] | outcome [9] | outcome [10] | activation [11] 0.871% and 6.75% | Potency [12] | outcome [13] | activation [14] -0.175% and -0.566% | max response [15] -1.66% and -0.689% | Potency [16] | Potency [17] | outcome [18] | max response [19] -2.37% and 9.1% | max response [20] 0.289% and -3.94%
